Test results: a collection of fitness landscapes (doi:10.1016/j.celrep.2020.107928)
Whole data set: some 81,000 sequences, median “one-hybrid fitness for binding NBS DNA” near -0.1, cut for the highest 2% near 0.36. The sample holds the highest values, similar sequences and a random draw of the others, so the mix is not that of the screen.

B1: Caulobacter ParB omega fusion; a variant is named by its letters at X, in order, B8GW30 (parent)
chain: MESVVVGEPGMSEGRRGLGRGLSALLGEVDAAPAQAPGEQLGGSREAPIEILQRNPDQPRRTFREEDLEDLSNSIREKGVLQPILVRPSPDTAGEYQIVAGERAWRAAQRAGLKTVPIMVRELDDLAVLEIGIIENVQRADLNVLEEALSYKVLMEKFERTQENIAQTIGKSXSHVANXMRLLXLPDEVQSYLVSGELTAXHARAIAAAADPVALAKQIIEGGLSVRETEALARKAPNLSAGKSKGGRPPRVKDTDTQALESDLSSVLGLDVSIDHRGSTGTLTITYATLEQLDDLCNRLTRGI

Variants of: B1
Test: one-hybrid fitness for binding NBS DNA (the Noc-binding site; scaled: cognate 1, non-cognate 0); higher = stronger binding
Details: with NBS DNA site
Method in brief: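 Pre- and post-selection plasmids were Illumina-sequenced, three replicate libraries were pooled, and any variant with under 10 reads was removed. The libraries were Caulobacter ParB with four specificity codons randomised, selected in E. coli USO through a HIS3 reporter whose site is 19 bp from the promoter. Cells grew 48 hours at 37°C on M9 without histidine, with 0.1 mM IPTG and 5 mM 3-AT. Fitness is the log change in variant-to-wild-type read ratio, rescaled against cognate and non-cognate.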

Variant | one-hybrid fitness for binding NBS DNA
FLFY | ≤ 0.2
CVRG | ≤ 0.2
MMMT | ≤ 0.2
PQRS | ≤ 0.2
PARP | ≤ 0.2
AWAT | ≤ 0.2
NMTI | ≤ 0.2
LVAP | ≤ 0.2
RIYS | 0.413
RINS | 0.445
RIDS | ≤ 0.2
RIWS | 0.397
RIRD | ≤ 0.2
RIIS | ≤ 0.2
RIRS | 0.56
RIRP | ≤ 0.2
RIND | ≤ 0.2
RIWD | ≤ 0.2
RIFS | 0.214
RIWP | ≤ 0.2
DTYS | ≤ 0.2
SANL | ≤ 0.2
RGWI | ≤ 0.2
YSMI | ≤ 0.2
YTKY | ≤ 0.2
IQNI | ≤ 0.2

Variant | one-hybrid fitness for binding NBS DNA
RIHD | ≤ 0.2
RIHN | ≤ 0.2
RIHS | 0.381
NKNM | ≤ 0.2
QYVV | ≤ 0.2
IYPV | 0.41
WYRV | ≤ 0.2
QYSV | ≤ 0.2
QYRV | 0.392
QYKV | 0.372
QYDV | ≤ 0.2
QYYV | ≤ 0.2
IYIV | ≤ 0.2
WYVV | ≤ 0.2
IYVV | ≤ 0.2
WYCV | 0.366
YGDI | ≤ 0.2
FTRD | ≤ 0.2
NWLT | ≤ 0.2
YDPL | ≤ 0.2
LENS | ≤ 0.2
ALND | ≤ 0.2
TGNW | ≤ 0.2
KKVR | ≤ 0.2
KHVR | ≤ 0.2
NKKT | ≤ 0.2

Variant | one-hybrid fitness for binding NBS DNA
KTKP | ≤ 0.2
KTKR | 0.555
KKKR | 0.523
KHKS | ≤ 0.2
KKVT | ≤ 0.2
KTVR | ≤ 0.2
NKKR | 0.3
KKKT | 0.427
KHKR | 0.396
SSSH | ≤ 0.2
GTSM | ≤ 0.2
MDYV | ≤ 0.2
FTRY | ≤ 0.2
SQTT | ≤ 0.2
RWDE | ≤ 0.2
GLVI | ≤ 0.2
CLLR | ≤ 0.2
SYKR | 0.378
DYKR | ≤ 0.2
SYYR | ≤ 0.2
KMVR | ≤ 0.2
FWPP | ≤ 0.2
NMKR | 0.201
KMKR | 0.4
SYVR | ≤ 0.2
KYYR | ≤ 0.2

Variant | one-hybrid fitness for binding NBS DNA
KYKR | 0.414
FWDR | ≤ 0.2
FWPR | 0.486
RDNL | ≤ 0.2
KNNH | ≤ 0.2
FMCG | ≤ 0.2
KYLR | ≤ 0.2
VTMQ | ≤ 0.2
RNIC | ≤ 0.2
AMWM | ≤ 0.2
TRYP | ≤ 0.2
RGPH | ≤ 0.2
VTSA | ≤ 0.2
MRFI | ≤ 0.2
CKWS | ≤ 0.2
DQKR | ≤ 0.2
NQKR | ≤ 0.2
FPKR | ≤ 0.2
FSKR | 0.218
KKVS | ≤ 0.2
KKKS | 0.425
FCKR | 0.392
KPKR | ≤ 0.2
KKKN | ≤ 0.2
KCKR | 0.397
KQKR | 0.425

Variant | one-hybrid fitness for binding NBS DNA
KSKR | 0.342
YLQM | ≤ 0.2
MIYY | ≤ 0.2
WSMT | ≤ 0.2
YVTI | ≤ 0.2
WDTC | ≤ 0.2
QSRV | 0.396
QMRV | 0.45
QADV | ≤ 0.2
QMDV | ≤ 0.2
QSYV | ≤ 0.2
QARV | 0.376
QAYV | ≤ 0.2
QMYV | ≤ 0.2
QRSV | 0.388
QSSV | ≤ 0.2
QSDV | ≤ 0.2
QCSV | ≤ 0.2
QYAA | 0.237
RQRI | ≤ 0.2
SPGV | ≤ 0.2
RRPE | ≤ 0.2
QMVE | ≤ 0.2
VKVA | ≤ 0.2
CPHR | ≤ 0.2
FHQR | ≤ 0.2

Variant | one-hybrid fitness for binding NBS DNA
QRCV | 0.406
QPQV | ≤ 0.2
QCAV | ≤ 0.2
SFQV | 0.447
QRFV | 0.275
QCQV | ≤ 0.2
QPCV | ≤ 0.2
QRAV | 0.424
QRQV | 0.397
QCCV | ≤ 0.2
SFRV | ≤ 0.2
DFQV | ≤ 0.2
SHME | ≤ 0.2
HLRR | ≤ 0.2
GKSS | ≤ 0.2
QVST | 0.318
ALAR | ≤ 0.2
NTES | ≤ 0.2
QCYV | ≤ 0.2
QKYV | ≤ 0.2
QKRV | 0.41
QCGV | 0.221
QTRV | 0.576
QTYV | ≤ 0.2
